{
  "source": "ChEMBL document CHEMBL3433997",
  "about": "“St. Jude Leishmania screening dataset” (2016)",
  "data": [
    {"biological_target": "Solute carrier family 2, facilitated glucose transporter member 1 (Homo sapiens) (UniProt P11166)", "sequence (P11166 whole entry)": "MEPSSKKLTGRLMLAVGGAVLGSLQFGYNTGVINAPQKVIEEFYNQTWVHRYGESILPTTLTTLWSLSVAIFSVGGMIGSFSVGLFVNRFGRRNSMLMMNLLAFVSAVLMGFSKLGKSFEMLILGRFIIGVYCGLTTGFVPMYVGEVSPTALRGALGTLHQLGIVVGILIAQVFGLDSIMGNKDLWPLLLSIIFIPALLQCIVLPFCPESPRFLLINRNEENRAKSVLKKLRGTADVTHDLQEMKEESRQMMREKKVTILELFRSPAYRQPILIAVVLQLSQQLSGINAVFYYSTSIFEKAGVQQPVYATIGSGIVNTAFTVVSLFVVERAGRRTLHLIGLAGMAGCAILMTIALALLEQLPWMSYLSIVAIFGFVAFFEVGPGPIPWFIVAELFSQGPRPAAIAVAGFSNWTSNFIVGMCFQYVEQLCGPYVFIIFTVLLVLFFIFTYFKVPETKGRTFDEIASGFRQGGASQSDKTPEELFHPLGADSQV", "test": "ST_JUDE_LEISH: Cytotoxicity at 2uM final concentration against transgenic Leishmania Mexicana promastigotes LmGLUT1 that are glucose transport deficient and complemented with the human glucose transporter GLUT1. Activity is measured by DNA content using SYBR green in vitro", "type": "functional", "units": {"inhibition": "%"}, "values": [
      {"smiles": "Cc1ccc(-c2nc(N3CCN(C(=O)c4ccco4)CC3)c3ccc(Cl)cc3n2)cc1", "inhibition": 1.17},
      {"smiles": "O=C(/C=C/c1ccc(Cl)c(Cl)c1)NCCCCCN1CCCC(C(=O)Nc2cccc(Cl)c2)C1", "note": "(stereo not drawn)", "inhibition": 3.89},
      {"smiles": "Cc1cc(Nc2ccc3ccccc3c2)n2ncnc2n1", "inhibition": -0.63},
      {"smiles": "CCCc1c(C(=O)Nc2ccc3c(c2)CCN(C2CCC2)CC3)cnn1-c1ccc(Cl)cc1", "inhibition": 5.65},
      {"smiles": "COc1cc2ncnc(Nc3ccc4nc(-c5ccccc5)[nH]c4c3)c2cc1OC", "inhibition": 4.22},
      {"smiles": "N#Cc1ccccc1C(=O)N(Cc1cncn1Cc1cccc(F)c1)CC1CC1", "inhibition": 6.38},
      {"smiles": "c1cc(-c2ccc(CNCCCN3CCOCC3)cc2)cc(-c2nc3ccccc3[nH]2)c1", "inhibition": 1.09},
      {"smiles": "O=C(N[C@H]1CCN(Cc2ccc(OC3CCN(Cc4ccccc4)CC3)c(Br)c2)C1)c1ccc(Cl)c(Cl)c1", "inhibition": -0.92},
      {"smiles": "NC1CCCN(Cc2cccc(-c3ccc(-c4nc5ccccc5[nH]4)cc3)c2)C1", "note": "(stereo not drawn)", "inhibition": 7.18},
      {"smiles": "Cc1cc(N[C@@H](CC(C)C)C(=O)NCc2cccs2)nc(NCCc2ccc(F)cc2)n1", "inhibition": 0.98},
      {"smiles": "N#Cc1ccc2c(c1)CCN(CCC1CCC(NC(=O)/C=C/c3ccc4[nH]ccc4c3)CC1)CC2", "note": "(stereo not drawn)", "inhibition": 1.65},
      {"smiles": "COc1ccc(F)cc1-c1ccc(C(=O)N2CCCN(c3ccc(C#N)cn3)CC2)cc1", "inhibition": 0.86},
      {"smiles": "COc1cccc(OCC2CCCN(CCCCNC(=O)c3ccc(NC(=O)c4ccc(Cl)cc4)cc3)C2)c1", "note": "(stereo not drawn)", "inhibition": -2.42},
      {"smiles": "CC(Oc1ccc(NC(=O)c2cccs2)cc1)C(=O)c1ccc(Cl)cc1", "note": "(stereo not drawn)", "inhibition": 11.3},
      {"smiles": "COc1ccc(CN2CCN(C(=O)c3cccs3)CC2)c(O)c1", "inhibition": 10.5},
      {"smiles": "Cc1cnc(NCC2CCCCC2)nc1N[C@@H](CC(C)C)C(=O)Nc1ccccc1", "inhibition": 2.17},
      {"smiles": "CCC(C)NC(=O)Nc1ccc(-c2cccc(-c3nc4cc(C(F)(F)F)ccc4[nH]3)c2)cc1", "note": "(stereo not drawn)", "inhibition": 9.64},
      {"smiles": "COc1ccc(-c2ccc(NC(=O)c3cccc(F)c3)cc2)cc1CNC(C)C", "inhibition": 0.72},
      {"smiles": "NS(=O)(=O)c1ccc(CNC(=O)c2cnc3c(O)cccc3c2Nc2cccc(NC(=O)c3ccc(Cl)c(Cl)c3)c2)cc1", "inhibition": 5.22},
      {"smiles": "Cc1[nH]c(/C=C2\\C(=O)Nc3ccc(S(=O)(=O)Cc4c(Cl)cccc4Cl)cc32)c(C)c1C(=O)N1CCC[C@@H]1CN1CCCC1", "inhibition": 1},
      {"smiles": "O=C(NCc1ccccc1)c1nn(CCCN2CCC(N3CCCC3)CC2)cc1-c1ccc(Cl)c(Cl)c1", "inhibition": 4.94},
      {"smiles": "Cn1nc(-c2ccc(NC(=O)Nc3cc(C(F)(F)F)cc(C(F)(F)F)c3)c(F)c2)c2cnc(NCCN3CCOCC3)nc21", "inhibition": 2.68},
      {"smiles": "CCOC(=O)[C@H](Cc1cc([N+](=O)[O-])c(Oc2ccc(OC)c(Cc3ccc(OC)c(C(C)C)c3)c2)c([N+](=O)[O-])c1)NC(=O)C(F)(F)F", "inhibition": 10.8},
      {"smiles": "Cc1cccc2nc(-c3cccc(-c4cccc(CNCCNC(=O)c5ccnn5C)c4)c3)[nH]c12", "inhibition": -1.89},
      {"smiles": "CC1(C)CCCN(c2ncc(-c3cccc(CNCc4ccccc4O)c3)cn2)C1", "inhibition": 2.91},
      {"smiles": "COc1cc(C(=O)NC2CCN(Cc3ccccc3)CC2)ccc1-c1nc2cc(Cl)c(Cl)cc2[nH]1", "inhibition": 0.11},
      {"smiles": "Oc1ccc2[nH]cc(C3CCN(CCCNCc4ccc(-c5ccccc5)cc4)CC3)c2c1", "inhibition": 5.26},
      {"smiles": "CCc1c(CCNCCCCCCNC(C)(C)Cc2ccc3c(c2CC)OCO3)ccc(OC)c1OC", "inhibition": 10},
      {"smiles": "COc1ccc(-c2cc(C(=O)N[C@@H](CC3CCCCC3)C(=O)NCCN3CCCC3)ccc2O)cc1", "inhibition": 0.33},
      {"smiles": "COc1ccc2c(c1)c(C1CCN(CCCCNC(=O)c3ccc(-c4ccc(C(F)(F)F)cc4)cc3)CC1)cn2C(C)C", "inhibition": -0.71},
      {"smiles": "CC1CC1C(=O)NC1CCN(CC2(c3ccccc3)CCCCC2)CC1", "note": "(stereo not drawn)", "inhibition": 0.87},
      {"smiles": "CC(C)[C@H](NC(=O)c1c(F)cccc1F)C(=O)Nc1ccc(Cc2nc3ccccc3s2)cc1", "inhibition": 4.82},
      {"smiles": "COc1cccc(Nc2nc(C)cc(NCc3ccc(-c4c(C)noc4C)cc3)n2)c1", "inhibition": 14.8},
      {"smiles": "Cc1cc(N2CCCC2)nc(Nc2ccc(NC(=O)C(C)(C)C)cc2)n1", "inhibition": 0.4},
      {"smiles": "COc1cccc(C(=O)N2CCOC(CCN3CCC(c4ccccc4)CC3)(c3ccc(Cl)c(Cl)c3)C2)c1", "note": "(stereo not drawn)", "inhibition": 0.55},
      {"smiles": "COc1ccc(CNC2CCN(C)CC2)cc1-c1ccc(S(=O)(=O)NC2CCC2)cc1", "inhibition": 2.91},
      {"smiles": "COc1cc2ncnc(Nc3ccc(OCc4ccccc4)c(I)c3)c2cc1OC", "inhibition": 1.41},
      {"smiles": "CCN1CCN(CCNc2c3ccccc3nc3ccccc23)CC1", "inhibition": 83.5},
      {"smiles": "CN1CCN(Cc2nc(-c3ccc4c(Nc5ccc(F)c(O)c5)ccnc4c3)cs2)CC1", "inhibition": 7.7}
    ]},
    {"biological_target": "Hexose transporter 1 (Plasmodium falciparum) (UniProt O97467)", "test": "ST_JUDE_LEISH: Cytotoxicity at 2uM final concentration against transgenic Leishmania Mexicana promastigotes LmPfHT that are glucose transport deficient and complemented with the Plasmodium falciparum hexose transporter. Activity is measured by DNA content using SYBR green in vitro", "type": "functional", "units": {"inhibition": "%"}, "values": [
      {"smiles": "Cc1ccc(-c2nc(N3CCN(C(=O)c4ccco4)CC3)c3ccc(Cl)cc3n2)cc1", "inhibition": 2.21},
      {"smiles": "O=C(/C=C/c1ccc(Cl)c(Cl)c1)NCCCCCN1CCCC(C(=O)Nc2cccc(Cl)c2)C1", "note": "(stereo not drawn)", "inhibition": 2.5},
      {"smiles": "Cc1cc(Nc2ccc3ccccc3c2)n2ncnc2n1", "inhibition": -3.58},
      {"smiles": "CCCc1c(C(=O)Nc2ccc3c(c2)CCN(C2CCC2)CC3)cnn1-c1ccc(Cl)cc1", "inhibition": 4.4},
      {"smiles": "COc1cc2ncnc(Nc3ccc4nc(-c5ccccc5)[nH]c4c3)c2cc1OC", "inhibition": 3.9},
      {"smiles": "N#Cc1ccccc1C(=O)N(Cc1cncn1Cc1cccc(F)c1)CC1CC1", "inhibition": 10.2},
      {"smiles": "c1cc(-c2ccc(CNCCCN3CCOCC3)cc2)cc(-c2nc3ccccc3[nH]2)c1", "inhibition": -0.33},
      {"smiles": "O=C(N[C@H]1CCN(Cc2ccc(OC3CCN(Cc4ccccc4)CC3)c(Br)c2)C1)c1ccc(Cl)c(Cl)c1", "inhibition": 2.97},
      {"smiles": "NC1CCCN(Cc2cccc(-c3ccc(-c4nc5ccccc5[nH]4)cc3)c2)C1", "note": "(stereo not drawn)", "inhibition": 5.94},
      {"smiles": "Cc1cc(N[C@@H](CC(C)C)C(=O)NCc2cccs2)nc(NCCc2ccc(F)cc2)n1", "inhibition": -0.43},
      {"smiles": "N#Cc1ccc2c(c1)CCN(CCC1CCC(NC(=O)/C=C/c3ccc4[nH]ccc4c3)CC1)CC2", "note": "(stereo not drawn)", "inhibition": 0.57},
      {"smiles": "COc1ccc(F)cc1-c1ccc(C(=O)N2CCCN(c3ccc(C#N)cn3)CC2)cc1", "inhibition": 0.21},
      {"smiles": "COc1cccc(OCC2CCCN(CCCCNC(=O)c3ccc(NC(=O)c4ccc(Cl)cc4)cc3)C2)c1", "note": "(stereo not drawn)", "inhibition": 1.68},
      {"smiles": "CC(Oc1ccc(NC(=O)c2cccs2)cc1)C(=O)c1ccc(Cl)cc1", "note": "(stereo not drawn)", "inhibition": 10},
      {"smiles": "COc1ccc(CN2CCN(C(=O)c3cccs3)CC2)c(O)c1", "inhibition": 11.1},
      {"smiles": "Cc1cnc(NCC2CCCCC2)nc1N[C@@H](CC(C)C)C(=O)Nc1ccccc1", "inhibition": 1.5},
      {"smiles": "CCC(C)NC(=O)Nc1ccc(-c2cccc(-c3nc4cc(C(F)(F)F)ccc4[nH]3)c2)cc1", "note": "(stereo not drawn)", "inhibition": 8.86},
      {"smiles": "COc1ccc(-c2ccc(NC(=O)c3cccc(F)c3)cc2)cc1CNC(C)C", "inhibition": -0.6},
      {"smiles": "NS(=O)(=O)c1ccc(CNC(=O)c2cnc3c(O)cccc3c2Nc2cccc(NC(=O)c3ccc(Cl)c(Cl)c3)c2)cc1", "inhibition": 5.59},
      {"smiles": "Cc1[nH]c(/C=C2\\C(=O)Nc3ccc(S(=O)(=O)Cc4c(Cl)cccc4Cl)cc32)c(C)c1C(=O)N1CCC[C@@H]1CN1CCCC1", "inhibition": 0.58},
      {"smiles": "O=C(NCc1ccccc1)c1nn(CCCN2CCC(N3CCCC3)CC2)cc1-c1ccc(Cl)c(Cl)c1", "inhibition": 0.77},
      {"smiles": "Cn1nc(-c2ccc(NC(=O)Nc3cc(C(F)(F)F)cc(C(F)(F)F)c3)c(F)c2)c2cnc(NCCN3CCOCC3)nc21", "inhibition": 2.48},
      {"smiles": "CCOC(=O)[C@H](Cc1cc([N+](=O)[O-])c(Oc2ccc(OC)c(Cc3ccc(OC)c(C(C)C)c3)c2)c([N+](=O)[O-])c1)NC(=O)C(F)(F)F", "inhibition": 9.19},
      {"smiles": "Cc1cccc2nc(-c3cccc(-c4cccc(CNCCNC(=O)c5ccnn5C)c4)c3)[nH]c12", "inhibition": -1.71},
      {"smiles": "CC1(C)CCCN(c2ncc(-c3cccc(CNCc4ccccc4O)c3)cn2)C1", "inhibition": 2.13},
      {"smiles": "COc1cc(C(=O)NC2CCN(Cc3ccccc3)CC2)ccc1-c1nc2cc(Cl)c(Cl)cc2[nH]1", "inhibition": 1.66},
      {"smiles": "Oc1ccc2[nH]cc(C3CCN(CCCNCc4ccc(-c5ccccc5)cc4)CC3)c2c1", "inhibition": 8.52},
      {"smiles": "CCc1c(CCNCCCCCCNC(C)(C)Cc2ccc3c(c2CC)OCO3)ccc(OC)c1OC", "inhibition": 10.7},
      {"smiles": "COc1ccc(-c2cc(C(=O)N[C@@H](CC3CCCCC3)C(=O)NCCN3CCCC3)ccc2O)cc1", "inhibition": 1.9},
      {"smiles": "COc1ccc2c(c1)c(C1CCN(CCCCNC(=O)c3ccc(-c4ccc(C(F)(F)F)cc4)cc3)CC1)cn2C(C)C", "inhibition": 1.93},
      {"smiles": "CC1CC1C(=O)NC1CCN(CC2(c3ccccc3)CCCCC2)CC1", "note": "(stereo not drawn)", "inhibition": 1.18},
      {"smiles": "CC(C)[C@H](NC(=O)c1c(F)cccc1F)C(=O)Nc1ccc(Cc2nc3ccccc3s2)cc1", "inhibition": 4.54},
      {"smiles": "COc1cccc(Nc2nc(C)cc(NCc3ccc(-c4c(C)noc4C)cc3)n2)c1", "inhibition": 13.4},
      {"smiles": "Cc1cc(N2CCCC2)nc(Nc2ccc(NC(=O)C(C)(C)C)cc2)n1", "inhibition": 2.7},
      {"smiles": "COc1cccc(C(=O)N2CCOC(CCN3CCC(c4ccccc4)CC3)(c3ccc(Cl)c(Cl)c3)C2)c1", "note": "(stereo not drawn)", "inhibition": -0.77},
      {"smiles": "COc1ccc(CNC2CCN(C)CC2)cc1-c1ccc(S(=O)(=O)NC2CCC2)cc1", "inhibition": 2.71},
      {"smiles": "COc1cc2ncnc(Nc3ccc(OCc4ccccc4)c(I)c3)c2cc1OC", "inhibition": 0.71},
      {"smiles": "CCN1CCN(CCNc2c3ccccc3nc3ccccc23)CC1", "inhibition": 80.6},
      {"smiles": "CN1CCN(Cc2nc(-c3ccc4c(Nc5ccc(F)c(O)c5)ccnc4c3)cs2)CC1", "inhibition": 1.76}
    ]}
  ]
}
